In the library only some 0.81% were active in any assay of this set; here they are far more common.
CatL inh: inhibitors of human cathepsin L, biochemical; 0.17% of 58,000 active; inhibition, %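 (tested at 10 µM)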; purified cathepsin L, fluorogenic substrate, fluorescence; Procathepsin L (Homo sapiens), P07711; in the data active = inhibition above about 45%
Target sequence (P07711 114-288 limits assumed): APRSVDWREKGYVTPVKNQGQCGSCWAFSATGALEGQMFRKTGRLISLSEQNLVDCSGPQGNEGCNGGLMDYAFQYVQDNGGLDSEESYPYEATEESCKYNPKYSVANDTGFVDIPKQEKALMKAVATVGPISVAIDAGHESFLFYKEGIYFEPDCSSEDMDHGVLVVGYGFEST
Target sequence (P07711 292-333 limits assumed): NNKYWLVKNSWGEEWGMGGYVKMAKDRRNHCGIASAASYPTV
BAP1 block: inhibitors of BAP1 deubiquitinase, primary screen, biochemical, Ub-AMC fluorescence, kinetic; Ubiquitin carboxyl-terminal hydrolase BAP1 (Homo sapiens), Q92560; recombinant BAP1, Ub-AMC hydrolysis fluorescence kinetic; active compounds read low; calls only at 20 µM; 0.48% of 72,000 active;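 active = activity remaining at or below 50% of control, provided the compound also passes the data quality filters; inactive = the rest, including low values that fail the filters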
CatS block: inhibitors of human cathepsin S, biochemical, compound mixtures; P25774; inhibition, %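 (tested at 5 µM per compound within 10-compound mixtures)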; AID 501, 2006; recombinant cathepsin S, AMC dipeptide fluorescence, pooled mixtures; 0.06% of 62,000 active; in the data active = inhibition above about 32%, passing the limit was not always enough; inconclusive = no clear call, values can overlap the other calls
Target sequence (P25774 115-331 limits assumed): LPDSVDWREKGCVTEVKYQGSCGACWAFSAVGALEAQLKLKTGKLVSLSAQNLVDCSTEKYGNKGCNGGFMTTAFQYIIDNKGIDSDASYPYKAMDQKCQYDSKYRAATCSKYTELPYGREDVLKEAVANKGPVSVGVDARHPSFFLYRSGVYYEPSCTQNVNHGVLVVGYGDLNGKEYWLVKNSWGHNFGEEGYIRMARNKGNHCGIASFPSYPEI
CatB block: human cathepsin B inhibitors, primary screen, biochemical, fluorogenic substrate; P07858; inhibition, %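 (tested at 10 µM)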; 0.1% of 63,000 active; purified cathepsin B, fluorescence; in the data active = inhibition above about 21%
CatB mix inh: cathepsin B inhibitors from pooled compounds, primary screen, biochemical, compound mixtures, AMC fluorescence | inhibition, %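 (ten-compound pools at 5 µM per compound and 50 µM total)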 | Purified cathepsin B, AMC dipeptide fluorescence | AID 488, 2006 | 0.06% of 62,000 active; in the data active = inhibition above about 22%, passing the limit was not always enough; inconclusive = no clear call, values can overlap the other calls
Ec RNAP inh: E. coli RNAP inhibitors, biochemical | DNA-directed RNA polymerase subunit beta (Escherichia coli (strain K12)), P0A8V2 | E. coli RNA polymerase, fluorescence transcription assay | inhibition, %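 (tested at 10 µM)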 | 0.2% of 62,000 active | AID 559, 2006; in the data active = inhibition above about 20%
Of the large screens only hits and unclear results are named; the others gave an inactive call.

CCCCCCCCCCCCCCSCC(=O)O	BAP1 block active (no result: CatL inh, CatS block, CatB block, CatB mix inh, Ec RNAP inh)
COc1ccccc1NC(=O)CN(c1ccc(C)cc1)S(=O)(=O)c1c(C)n[nH]c1C	none
COc1ccc(OC)c(C2C(C#N)=C(N)Oc3cc(C)n(Cc4ccccn4)c(=O)c32)c1 (stereo not drawn)	CatL inh 63 (no result: CatS block, CatB mix inh)
CSc1nc(N2CCN(CCO)CC2)c2sc3nc(-c4ccco4)c4c(c3c2n1)CCC4	CatL inh 72 (no result: BAP1 block)
O=S1(=O)C=C(Sc2nc3cc(Cl)ccc3o2)c2ccccc21	Ec RNAP inh 39.8
CCOC(=O)C1=NNC2C(=O)N(c3ccccc3Cl)C(=O)C12 (stereo not drawn)	none (no result: CatL inh, CatS block, CatB block, CatB mix inh, Ec RNAP inh)
CCCN(CCC)CCCNC(=O)c1cc2c(=O)n(C)c3ccccc3c2n1C	Ec RNAP inh 50
CCCCNc1cc(C(=O)O)cc(S(N)(=O)=O)c1Oc1ccccc1	none (not shown: BAP1 block)
CCN(CC)c1ccc2cc(C(=O)Nc3cccc(C)c3)c(=N)oc2c1	none (no result: CatL inh, CatS block, CatB block, CatB mix inh, Ec RNAP inh)
CC1=C(C(=O)OCCOc2ccccc2)C(c2ccc(N(C)C)cc2)C2=C(CC(C)(C)CC2=O)N1 (stereo not drawn)	none (no result: CatL inh, CatS block, CatB block, CatB mix inh, Ec RNAP inh)
CC(C)CC(NC(=O)C(CC(C)C)NC(=O)OC(C)(C)C)C(=O)O (stereo not drawn)	none
O=C(CC1Nc2ccccc2NC1=O)NC1CCCCC1 (stereo not drawn)	none
C=CS(=O)(=O)c1ccc(Oc2ccc(S(=O)(=O)C=C)cc2)cc1	CatS block 39
O=C(Nc1ccccc1C(=O)NCCO)c1ccccc1	none (no result: CatL inh, CatS block, CatB block, CatB mix inh, Ec RNAP inh)
CN(C)CCNC(=O)c1cc2c(=O)n(C)c3ccccc3c2n1C	CatS block 82
CC(C(=O)c1ccc(-c2ccccc2)cc1)[n+]1ccc2ccccc2c1 (stereo not drawn)	none (no result: CatL inh, CatS block, CatB block, CatB mix inh, Ec RNAP inh)
COc1ccccc1OCC(=O)Nc1ccc(S(=O)(=O)Nc2nc(C)cc(C)n2)cc1	Ec RNAP inh 20.7
COc1ccc(CCNc2cc(N3CCN(S(C)(=O)=O)CC3)ccc2[N+](=O)[O-])cc1OC	none (no result: CatL inh, CatS block, CatB block, CatB mix inh, Ec RNAP inh)
Nc1nonc1-c1nc2ccccc2n1Cc1ccccc1	CatB mix inh 43 (not shown: BAP1 block)
CN1CCN(S(=O)(=O)c2ccc(N3CCN(S(=O)(=O)/C=C/c4ccccc4)CC3)nc2)CC1	CatL inh 90.5
Cn1c(=O)c(=O)n(C)c2cc(S(=O)(=O)N3CCCCCC3)ccc21	CatB mix inh 46.4
CCN(CC)CCNC(=O)c1cc2c(=O)n(C)c3ccccc3c2n1C	CatS block 48
Cc1nnc2ccc(N3CCN(c4cccc(C(F)(F)F)c4)CC3)nn12	none
CC(=O)Nc1ccc(S(=O)(=O)/N=C2\SCCN2S(=O)(=O)c2ccc(NC(C)=O)cc2)cc1	CatL inh 78.7
CCCCN(CC)CCNC(=O)c1cc2c(=O)n(C)c3ccccc3c2n1C	CatS block 57
O=C(Nc1nonc1-c1nc2ccccc2n1Cc1ccccc1)c1ccc(F)cc1	none (no result: CatL inh, CatS block, CatB block, CatB mix inh, Ec RNAP inh)
COc1ccc(N(CC(=O)Nc2cccc(C)c2C)S(=O)(=O)c2c(C)n[nH]c2C)cc1	CatB block 62
O=C1N(O)C2(C=CCCC2)/C(=N\O)C12CCCCC2 (stereo not drawn)	Ec RNAP inh 33.5
Cc1ccccc1-c1coc2cc(O)ccc2c1=O	none (not shown: BAP1 block)
CCOC(CCl)S(=NS(=O)(=O)c1ccccc1)c1ccccc1I (stereo not drawn)	none (no result: CatL inh, CatS block, CatB block, CatB mix inh, Ec RNAP inh)
COc1ccc(CCNC(=O)C2CCN(S(=O)(=O)c3cc(OC)ccc3OC)CC2)cc1	CatL inh 46
COc1ccc(S(=O)(=O)N2CCCN(CC(=O)Nc3ccc4c(c3)OCO4)CC2)cc1	none
COCCN1C(=O)C(O)=C(C(C)=O)C1c1ccc(OC)c(OC)c1 (stereo not drawn)	Ec RNAP inh 23.9
CCc1ccc2c(c1)[C@]1(C(=O)N2)[C@@H]2C(=O)N(Cc3ccccc3)C(=O)[C@@H]2[C@@H]2CCCN21	none
COc1ccccc1CN(Cc1ccco1)S(=O)(=O)c1ccc(-n2cnnn2)c(OC)c1	CatS block 60
O=C(COc1ccc(Br)cc1)Nc1ccc2oc(-c3ccncc3)nc2c1	none (no result: CatL inh, CatS block, CatB block, CatB mix inh, Ec RNAP inh)
O=C(c1cncc(Br)c1)N1CCN(c2ccc(N3CCOCC3)nn2)CC1	CatB block 52.2
COc1ccc(CNC(=O)C2CCN(S(=O)(=O)c3cc(OC)ccc3OC)CC2)cc1	none
Cc1nn(-c2ccccc2)c(C)c1NC(=O)c1cccs1	none
Nc1nonc1-c1nc2ccccc2[nH]1	CatB mix inh 52.0
CC(C)C[C@H](N)c1nnc(S(=O)(=O)Cc2cccc(F)c2)o1	CatL inh 46.4 (no result: Ec RNAP inh)
Nc1nc(NC(=O)c2cccs2)nn1-c1ccccc1	Ec RNAP inh 20.9
CC1CN(C2CCN(S(=O)(=O)c3ccccc3)CC2)CC(C)O1 (stereo not drawn)	Ec RNAP inh 22 (no result: CatS block, CatB mix inh)
Cc1ccc(NC(=O)Cn2cnc3c(cnn3C(C)(C)C)c2=O)cc1	Ec RNAP inh 22
O=c1c(-c2ccc(O)cc2)coc2cc(O)ccc12	BAP1 block active (no result: CatL inh, CatS block, CatB block, CatB mix inh, Ec RNAP inh)
Cc1nnc2ccc(N3CCN(c4ccccn4)CC3)nn12	CatB block 51 (no result: CatL inh)
Cn1cc(Cl)c(-c2nc3ccccc3[nH]2)n1	none
Cc1c(C(c2ccc([N+](=O)[O-])o2)c2c(C)n(C)n(-c3ccccc3)c2=O)c(=O)n(-c2ccccc2)n1C	none (no result: CatL inh, CatS block, CatB block, CatB mix inh, Ec RNAP inh)
O=C(CN1CCCN(S(=O)(=O)c2ccc(Br)cc2)CC1)Nc1ccc2c(c1)OCO2	CatL inh 51
O=C(O)c1ccccc1C(=O)Nc1ccc(N2C(=O)C3C4CCC(C4)C3C2=O)cc1 (stereo not drawn)	none (no result: CatL inh, CatS block, CatB block, CatB mix inh, Ec RNAP inh)
O=C(/N=C1\NC(=O)C(F)(C(F)(F)F)S1)NC1CCCCC1 (stereo not drawn)	Ec RNAP inh 25
Cc1ccnc(NS(=O)(=O)c2ccc(N3C(=O)C4CC=CCC4C3=O)cc2)n1 (stereo not drawn)	none (no result: CatL inh, CatS block, CatB block, CatB mix inh, Ec RNAP inh)
CC(C)CCNC(=O)[C@H](CC(C)C)NC(=O)[C@H]1O[C@@H]1C(=O)O	CatL inh 98.7, CatB mix inh 100.3 (no result: CatS block, CatB block)
Cc1ccccc1S(=O)(=O)NC1OC(=O)C(Cl)=C1Cl (stereo not drawn)	none
O=C(CSc1nnc(CNc2ccc(Cl)cc2)o1)Nc1nc2c(s1)CCCC2	Ec RNAP inh 23
CC(C)(C)n1ncc2c(=O)n(CC(=O)Nc3ccc4c(c3)OCO4)cnc21	none
Cc1ccc(S(=O)(=O)NC(CC(=O)N2CCc3ccccc32)c2ccco2)cc1 (stereo not drawn)	none
CC(=O)NC(=O)NC1OC(=O)C(Cl)=C1Cl (stereo not drawn)	CatB block 21, CatB mix inh inconclusive
Cc1cc(C)c2c(n1)sc1c(N3CCN(CCO)CC3)ncnc12	none
CCCN1CCN(CCCNC(=O)c2cc3c(=O)n(C)c4ccccc4c3n2C)CC1	none
O=C(Oc1nsnc1N1CCOCC1)N1CCCCC1	none (no result: CatL inh, CatS block, CatB block, CatB mix inh, Ec RNAP inh)
O=C(Nc1ccc(Nc2ccccc2)cc1)C1CC1	CatB block 21.6
